PubChem BioAssay AID1159580 (chemical genetic matrix, 2015)
Where “and” joins values, the source holds several entries; their conditions need not be identical. Equal values may be shown once. Out of some 5,500 compounds screened, about 2,000 (36%) were called active. Inconclusive results (about 18%) are left out. Rule as the data show it: active = normalized growth mostly below about 0.91 (no sharp cut-off); inconclusive = no clear call, values can overlap the other calls; inactive = mostly above about 0.92. Some of the results follow.

Assay: chemical genetic growth profiling, strain panel (AID 1159580);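 also: tested at 20 µM; growth read once vehicle control cultures reached saturation at 30 °C; 1 = growth at the plate median or of vehicle wells; lower values mean less growth of the strain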
Settings: S. cerevisiae deletion strains, growth OD

Measured: normalized growth

CC(=O)O[C@H]1CC[C@@]2(C)C(C[C@@H](OC(C)=O)[C@@]3(C)C4=CC(=O)O[C@@H](c5ccoc5)[C@]4(C)CCC23)C1(C)C (stereo partly drawn)
active: locus YKL009W, strain mrt4, hits give low values 1.21 [resistant]
inactive: locus YAL021C, strain ccr4, hits give low values 1 | locus YAL026C, strain drs2, hits give low values 1.01 | locus YAL030W, strain snc1, hits give low values 0.999 | locus YBL061C, strain skt5, hits give low values 0.997 | locus YBR009C, strain hhf1, hits give low values 1.02 | locus YBR021W, strain FUR4, hits give low values 0.981 | locus YBR023C, strain chs3, hits give low values 0.996 | locus YBR171W, strain sec66, hits give low values 1 | locus YBR229C, strain ROT2, hits give low values 1.01 | locus YBR231C, strain swc5, hits give low values 1.01 | locus YBR279W, strain paf1, hits give low values 1 | locus YCL011C, strain gbp2, hits give low values 1.01 | locus YCL016C, strain dcc1, hits give low values 1.01 | locus YCL029C, strain bik1, hits give low values 0.989 | locus YCL061C, strain MRC1, hits give low values 0.994 | locus YCL069W, strain vba3, hits give low values 1.02 | locus YCR088W, strain abp1, hits give low values 1 | locus YDL005C, strain med2, hits give low values 1 | locus YDL035C, strain GPR1, hits give low values 1.02 | locus YDL040C, strain nat1, hits give low values 1 | locus YDL074C, strain BRE1, hits give low values 1 | locus YDL101C, strain DUN1, hits give low values 0.999 | locus YDL134C, strain PPH21, hits give low values 1 | locus YDL185W, strain tfp1, hits give low values 1 | locus YDL192W, strain arf1, hits give low values 0.988 | locus YDR001C, strain nth1, hits give low values 1 | locus YDR069C, strain doa4, hits give low values 1.02 | locus YDR101C, strain arx1, hits give low values 1.01 | locus YDR137W, strain rgp1, hits give low values 0.96 | locus YDR150W, strain NUM1, hits give low values 1.01 | locus YDR159W, strain sac3, hits give low values 1 | locus YDR162C, strain NBP2, hits give low values 0.992 | locus YDR195W, strain ref2 1.02 | locus YDR297W, strain sur2, hits give low values 1.02 | locus YDR318W, strain mcm21, hits give low values 0.998 | locus YDR334W, strain swr1, hits give low values 1.01 | locus YDR335W, strain msn5, hits give low values 0.997 | locus YDR388W, hits give low values 1 | locus YDR392W, strain spt3, hits give low values 0.974 | locus YDR502C, strain sam2, hits give low values 0.992 | locus YEL003W, strain gim4, hits give low values 1 | locus YEL037C, strain rad23, hits give low values 1 | locus YEL061C, strain CIN8 (second series), hits give low values 1.01 | locus YEL061C, strain CIN8, hits give low values 1.01 | locus YER015W, strain faa2, hits give low values 0.991 | locus YER016W, strain bim1, hits give low values 0.997 | locus YER110C, hits give low values 0.992 | locus YER111C, strain swi4, hits give low values 1.01 | locus YER155C, strain BEM2 (second series), hits give low values 0.992 | locus YER155C, strain BEM2, hits give low values 1.01 | locus YER167W, strain BCK2, hits give low values 1.01 | locus YFR010W, strain ubp6, hits give low values 1 | locus YGL078C, strain dbp3, hits give low values 0.992 | locus YGL086W, strain mad1, hits give low values 1.01 | locus YGL167C, strain pmr1, hits give low values 1.01 | locus YGL173C, strain kem1, hits give low values 1.01 | locus YGL227W, strain vid30, hits give low values 0.997 | locus YGL240W, strain doc1, hits give low values 1.02 | locus YGL248W, strain PDE1, hits give low values 1 | locus YGL253W, strain hxk2, hits give low values 1 | locus YGR078C, strain PAC10, hits give low values 0.988 | locus YGR135W, strain pre9, hits give low values 0.975 | locus YGR229C, strain SMI1, hits give low values 1 | locus YGR252W, strain gcn5, hits give low values 0.929 | locus YHR013C, strain ard1, hits give low values 0.978 | locus YHR027C, strain rpn1, hits give low values 1.01 | locus YHR030C, strain SLT2, hits give low values 0.955 | locus YHR079C, strain IRE1 (second series), hits give low values 0.993 | locus YHR079C, strain IRE1, hits give low values 0.98 | locus YHR094C, strain hxt1, hits give low values 0.998 | locus YHR129C, strain ARP1, hits give low values 1.01 | locus YHR142W, strain chs7, hits give low values 1 | locus YHR200W, strain rpn10, hits give low values 0.994 | locus YIL066C, strain RNR3, hits give low values 1.02 | locus YIL073C, strain SPO22, hits give low values 1.02 | locus YIL125W, strain kgd1, hits give low values 1.01 | locus YIR030C, strain dcg1, hits give low values 0.991 | locus YJL092W, strain hpr5, hits give low values 0.996 | locus YJL095W, strain BCK1 (second series), hits give low values 0.99 | locus YJL095W, strain BCK1, hits give low values 0.985 and 0.949 | locus YJL115W, strain asf1, hits give low values 0.993 | locus YJL129C, strain trk1, hits give low values 0.99 | locus YJL134W, strain LCB3, hits give low values 1.01 | locus YJL154C, strain vps35, hits give low values 0.994 | locus YJL164C, strain tpk1, hits give low values 1.01 | locus YJL166W, strain qcr8, hits give low values 1.02 | locus YJL168C, strain set2, hits give low values 0.986 | locus YJL187C, strain SWE1 (second series), hits give low values 0.997 | locus YJL187C, strain SWE1, hits give low values 1.01 | locus YJR066W, strain TOR1, hits give low values 0.9 | locus YJR075W, strain HOC1, hits give low values 1.01 | locus YKL068W, hits give low values 0.984 | locus YKL085W, strain MDH1 (second series), hits give low values 1.02 | locus YKL085W, strain MDH1, hits give low values 1.02 | locus YKL160W, strain elf1, hits give low values 1 | locus YKL190W, strain CNB1, hits give low values 1 | locus YKR001C, strain vps1, hits give low values 0.983 | locus YKR026C, strain gcn3, hits give low values 1.01 | locus YKR091W, strain srl3, hits give low values 1 | locus YLL001W, strain dnm1, hits give low values 1.01 | locus YLL026W, hits give low values 0.995 | locus YLL041C, strain sdh2, hits give low values 0.987 | locus YLR027C, strain aat2, hits give low values 1 | locus YLR039C, strain RIC1, hits give low values 0.985 | locus YLR058C, strain SHM2, hits give low values 1.01 | locus YLR102C, strain apc9, hits give low values 0.997 | locus YLR113W, strain HOG1, hits give low values 0.966 | locus YLR221C, strain rsa3, hits give low values 1.02 | locus YLR258W, strain gsy2, hits give low values 0.995 | locus YLR262C, strain YPT6 (second series), hits give low values 0.979 | locus YLR262C, strain YPT6, hits give low values 1.02 | locus YLR268W, strain sec22, hits give low values 1.01 | locus YLR320W, strain mms22, hits give low values 0.999 | locus YLR342W, strain FKS1, hits give low values 1 | locus YLR357W, strain rsc2, hits give low values 1.01 | locus YLR370C, strain arc18, hits give low values 1.02 | locus YLR371W, strain rom2, hits give low values 1 | locus YLR384C, strain iki3, hits give low values 0.987 | locus YLR418C, strain cdc73, hits give low values 0.954 | locus YML016C, strain PPZ1, hits give low values 1.01 | locus YML032C, strain rad52, hits give low values 0.985 | locus YML120C, strain ndi1, hits give low values 1.02 | locus YML124C, strain tub3, hits give low values 0.987 | locus YMR058W, strain fet3, hits give low values 1 | locus YMR078C, strain ctf18, hits give low values 0.981 | locus YMR125W, strain sto1, hits give low values 0.99 | locus YMR129W, hits give low values 1 | locus YMR205C, strain PFK2, hits give low values 1.01 | locus YMR223W, strain ubp8, hits give low values 0.983 | locus YMR231W, strain pep5, hits give low values 0.991 | locus YMR263W, strain SAP30, hits give low values 1.01 | locus YMR307W, strain GAS1, hits give low values 1.03 | locus YNL067W, strain RPL9B, hits give low values 0.997 | locus YNL071W, strain lat1, hits give low values 1.01 | locus YNL153C, strain GIM3, hits give low values 0.999 | locus YNL183C, strain NPR1, hits give low values 0.935 | locus YNL209W, strain ssb2, hits give low values 1.02 | locus YNL233W, strain BNI4, hits give low values 1.02 | locus YNL248C, strain rpa49, hits give low values 1.01 | locus YNL250W, strain rad50, hits give low values 0.995 | locus YNL271C, strain bni1, hits give low values 1 | locus YNL298W, strain CLA4, hits give low values 1.01 | locus YNL307C, strain MCK1, hits give low values 0.995 | locus YNL322C, strain KRE1 (second series), hits give low values 0.987 | locus YNL322C, strain KRE1, hits give low values 1.01 | locus YNR049C, strain mso1, hits give low values 1.01 | locus YNR052C, strain pop2, hits give low values 0.987 | locus YOL006C, strain TOP1, hits give low values 0.965 | locus YOL012C, strain htz1 1.15 | locus YOL147C, strain pex11, hits give low values 1 | locus YOR001W, strain rrp6, hits give low values 1.01 | locus YOR061W, strain CKA2, hits give low values 1.01 | locus YOR069W, strain VPS5, hits give low values 1 | locus YOR070C, strain gyp1, hits give low values 1.01 | locus YOR080W, strain dia2, hits give low values 1 | locus YOR083W, strain WHI5, hits give low values 1 | locus YOR106W, strain vam3, hits give low values 1.03 | locus YOR136W, strain idh2, hits give low values 0.992 | locus YOR144C, strain elg1, hits give low values 0.995 | locus YOR184W, strain ser1, hits give low values 1.01 | locus YOR231W, strain MKK1, hits give low values 0.957 | locus YOR265W, strain rbl2, hits give low values 1.02 | locus YOR270C, strain vph1, hits give low values 0.886 | locus YOR290C, strain snf2, hits give low values 0.998 | locus YOR316C, strain cot1, hits give low values 0.997 | locus YPL051W, strain arl3, hits give low values 0.997 | locus YPL055C, strain LGE1, hits give low values 1.03 | locus YPL078C, strain atp4, hits give low values 1.01 | locus YPL106C, strain sse1, hits give low values 1.02 | locus YPL240C, strain hsp82, hits give low values 0.998 | locus YPL241C, strain CIN2, hits give low values 1 | locus YPL256C, strain CLN2, hits give low values 0.96 | locus YPR119W, strain clb2, hits give low values 0.992 | locus YPR141C, strain kar3, hits give low values 0.99 | locus YPR163C, strain tif3, hits give low values 0.989 | locus YPR167C, strain met16, hits give low values 0.985 | strain wtn01, hits give low values 0.993
